A selection: hits, their analogues and other compounds. The true share with any hit is near 27%.
Cav3 T inh: human Cav3.2 channel inhibition, primary screen; O95180; Cav3.2-expressing cells, Fluo-4 calcium fluorescence FDSS; active compounds read low; B-score at 10 µM; hit rate 4% among 100,000; AID 449739;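 active = single-dose well whose peak fluorescence ratio is a statistical outlier from its plate by either plate-standardised score or position-corrected B-score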
CYP2C19 act: cytochrome P450 2C19 (human) activation | recombinant CYP2C19, luciferin-H EGE luminescence; active compounds read high; 0 = fully inhibited enzyme, 1 = untreated enzyme | activation factor at 5 µM | 96,000 tested, under 10 active | AID 1025;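 active = activation factor of at least 2 at 5 µM in the primary screen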;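 note: 0 = wells with 2.5 mM tranylcypromine and 1 = vehicle-only wells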
Target sequence (P33261 whole entry, looked up): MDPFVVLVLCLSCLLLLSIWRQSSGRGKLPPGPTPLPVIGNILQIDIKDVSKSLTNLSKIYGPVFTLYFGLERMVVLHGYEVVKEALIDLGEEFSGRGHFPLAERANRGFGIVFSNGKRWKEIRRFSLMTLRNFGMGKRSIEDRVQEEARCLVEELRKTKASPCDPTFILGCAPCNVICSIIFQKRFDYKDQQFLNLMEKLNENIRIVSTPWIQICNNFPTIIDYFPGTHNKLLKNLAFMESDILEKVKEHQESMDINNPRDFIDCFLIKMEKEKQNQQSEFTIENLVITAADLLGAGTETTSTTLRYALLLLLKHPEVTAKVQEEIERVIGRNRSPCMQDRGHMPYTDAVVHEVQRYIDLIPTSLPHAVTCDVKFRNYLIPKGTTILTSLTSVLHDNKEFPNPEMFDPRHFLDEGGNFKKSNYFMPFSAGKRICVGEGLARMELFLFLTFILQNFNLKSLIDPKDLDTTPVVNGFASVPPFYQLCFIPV
CYP2C9 act: increases human cytochrome P450 2C9 activity; AID 1024; recombinant CYP2C9, luciferin-H conversion, luminescence; active compounds read high; factor 1 = untreated enzyme, 0 = blocked; hit rate 1.4% among 96,000; P11712; activation factor at 5 µM;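 active = activation factor of 2 or more for CYP2C9 at a 5 µM dose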;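 note: 0 = sulfaphenazole-blocked wells and 1 = vehicle-only wells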
CYP2C9 inhib: inhibitors of human CYP2C9; CYP2C9 Supersomes, luciferin-H conversion, luminescence; inhibition, % at 5 µM; hit rate 20% among 96,000; AID 777;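 active = blocking of liver enzyme CYP2C9 beyond about 50% at 5 µM, limit read from the data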
CYP2C19 inh: inhibitors of human CYP2C19. P33261. CYP2C19 Supersomes, luciferin-H EGE luminescence, 30 min. AID 778. inhibition, % at 5 µM. hit rate 21% among 96,000;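 active = CYP2C19 inhibition above a set limit at 5 µM in the primary screen, cut at about 50% in these data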;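 note: plate controls were negative control wells for no effect and 2.5 mM tranylcypromine positive control for full effect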
An asterisk follows results filed as active; · = no result given.

SMILES	Cav3 T inh	CYP2C19 act	CYP2C9 act	CYP2C9 inhib	CYP2C19 inh
CCOC(=O)c1nnn(-c2nonc2N)c1CN(CC)CC	0.007	0.6	1	2	36
CCOC(=O)N1CCN(C(=O)c2cccc(-n3c(=S)[nH]c4cc(Cl)ccc4c3=O)c2)CC1	2.5	1	0.8	23	1
CCCOc1ccc(OCCSc2nnc(N)s2)cc1	-0.47	0.9	0.9	15	11
CC(=O)c1c(COC(=O)c2ccccc2)nc2ccccc2[n+]1[O-]	0.11	0.3	0.7	33	73*
CNc1nc(-c2ccc([N+](=O)[O-])cc2)cs1	0.0018	0.6	1	-2	44
CCCC(=O)Nc1sc2c(c1C#N)CCCC2	-0.56	0.6	0.5	50*	44
Cc1cc(=O)[nH]c(SC/C=C/c2ccccc2)n1	0.69	0.5	0.7	32	47
CCOc1ccc(NC(=O)CSc2nnc(CCNC(=O)c3ccc(OC)cc3)n2C)cc1	0.34	0.7	0.4	57*	33
O=C1NC(c2ccccc2)(C(F)(F)F)C(=O)N1Cc1cccnc1 (stereo unspecified)	-0.19	0.2	0.5	51*	84*
COCCNC(=O)Nc1ccc2nc(-c3cccs3)c(-c3cccs3)nc2c1	-2.4	1	0.5	52*	2
Cn1c(=O)c2c(nc(NCc3cccnc3)n2Cc2ccc(Cl)cc2)n(C)c1=O	-7.2*	0.5	0.3	70*	54*
COc1ccc(NC(=O)Cn2cccc2)c(OC)c1	1.5	0.6	0.7	28	37
CCn1c2ccccc2c2cc(NC(=O)c3cccc(OC)c3)ccc21	-0.14	1	1.4	-38	5
CCCCCCC(=O)N1CCC(c2nc3c(nnn3Cc3ccccc3Cl)c(=O)[nH]2)CC1	-2.2	0.8	0.1	93*	15
O=C(O)c1ccc2c(c1)-c1nc3ccccc3n1C2=O	-0.17	1	0.9	9	-2
O=C(Cc1nc(-c2ccc([N+](=O)[O-])cc2)cs1)Nc1ccccc1	-1.9	0.7	0.4	62*	30
CCOC(=O)N1CCN(C(=O)CCc2ccc(S(=O)(=O)NCCc3ccccc3)cc2)CC1	0.49	0.2	0.2	78*	82*
CCOC(=O)Cc1csc(NS(=O)(=O)c2ccc(F)cc2)n1	-0.55	1	0.5	50*	2
CCCSc1nnc(-c2cccc(S(=O)(=O)N(C)C)c2)n1-c1cc(OC)ccc1OC	-1.9	0.2	0.1	86*	77*
Cc1nnc(SCc2ccccc2F)n1NCc1cccs1	-0.16	0.1	0.4	55*	93*
COc1ccc(-c2nnn(CC(=O)NCc3ccccc3)n2)cc1OC	-1.1	·	·	·	·
O=C(OCC#CCSc1nnc(-c2ccc([N+](=O)[O-])cc2)o1)c1cccs1	-2.2	1.1	0.9	6	-11
Cc1cc2cc3c(cc2nc1SCC(=O)Nc1nc(C)c(C)s1)OCO3	0.13	0.9	0.9	15	6
Cc1cc(N2CCOCC2)nc(SCc2ccc(Cl)cc2Cl)n1	-0.44	0.5	0.4	64*	48
COC(=O)Nc1c(C)nn(Cc2ccccc2C)c1C	-0.13	0.4	1	-3	58*
SMILES	Cav3 T inh	CYP2C19 act	CYP2C9 act	CYP2C9 inhib	CYP2C19 inh
CCNc1ccc(C(=O)OCC)cc1NC(=O)c1cc(S(=O)(=O)N2CCOCC2)ccc1C	0.23	0.1	0.5	54*	88*
c1ccc2c(c1)CCN(CCCNc1nc3ccccc3n3cnnc13)C2	·	1	1.1	-8	0
CCOC(=O)C1=C(C)NC(=O)NC1c1cc2c(cc1Br)OCO2 (stereo unspecified)	0.72	·	·	·	·
Cn1nnnc1SCc1csc(Nc2ccccc2)n1	1.2	0.8	3.8*	-277	17
Cc1cc2cc(CN(Cc3ccc4c(c3)OCO4)C(=O)c3ccco3)c(=O)[nH]c2cc1C	-6.3*	0.8	0.5	45	16
CCOC(=O)C1(CC)NC(c2cccc(F)c2)C2C(=O)N(CC)C(=O)C21 (stereo unspecified)	1.2	·	·	·	·
CC(C)=CCC(C)(C)C1OCCN1C(=O)c1ccccc1 (stereo unspecified)	-0.93	0.3	0.6	44	71*
COC(=O)C1=C(C)N(C2CCCCC2)C(=O)C1	0.00031	0.4	1	1	55*
Cc1cc(C(=O)Nc2c(C)n(C)n(-c3ccccc3)c2=O)c2ccccc2n1	-0.25	1	1	-3	-2
Cc1cc(C)n(Cc2ccc(Cl)cc2Cl)c(=O)c1S(=O)(=O)c1ccccc1	-4.3*	0.6	0.1	92*	44
COc1cccc(-n2cnc3cccc(N)c32)c1	1.4	0.6	2.3*	-125	37
CCOC(=O)c1c(N)n(CCOC(=O)c2cccs2)c2nc3ccccc3nc12	·	0.1	0.2	84*	85*
N#CCC1c2ccccc2CCN1C(=O)Nc1ccc(Cl)cc1 (stereo unspecified)	-2.7	0.5	0.7	34	55*
O=C(CSc1nc2c(c(=O)n1-c1ccc(Cl)cc1)SCC2)N1CCCC1	-0.062	1.1	1.2	-16	-13
COc1ccc(S(=O)(=O)N2CCN(CC(=O)Nc3ccc(F)c(F)c3)CC2)cc1	-4.9*	0.3	2.2*	-123	70*
CCOC(=O)C1C(=O)CC(C)(O)C(C(=O)OCC)C1c1ccc(F)cc1 (stereo unspecified)	0.036	0.8	0.9	9	20
Cc1c(CC(=O)O)c(=O)oc2cc(OCc3nn[nH]n3)ccc12	-0.87	1.1	1	-2	-12
CCOC(=O)N1CCN(S(=O)(=O)c2ccc(C)cc2)C1c1ccc(OC)cc1 (stereo unspecified)	·	0.3	1.2	-16	74*
CCC(=O)N1CCc2cc(S(=O)(=O)NC(CC(C)C)C(=O)N3CCc4ccccc43)ccc21 (stereo unspecified)	-0.5	0.5	0.8	24	52*
Cc1ccc(Cn2c(NCCc3ccccc3)nc3c2c(=O)n(C)c(=O)n3C)cc1	-0.25	1	0.9	13	1
COC(=O)c1cccc(NC(=O)CN2CCN(c3ccc(OC)cc3)CC2)c1	0.63	0.4	0.1	86*	65*
CSc1nc(C)cc(OCCNS(=O)(=O)c2cc(C)ccc2C)n1	-0.057	0.6	0.5	46	40
CCOC(=O)CC(Nc1nc(N2CCOCC2)nc(N2CCOCC2)n1)c1ccccc1Cl (stereo unspecified)	·	0.3	0.5	53*	68*
Cc1cc(SCC(=O)c2ccccc2)nc(C)n1	·	0.3	0.8	22	67*

Assay outcomes deposited in PubChem BioAssay by several laboratories.
